Many of the other results were omitted from the sample, so hits are more common in it than they were.
CHX counter = Cycloheximide Counterscreen for Small Molecule Inhibitors of Shiga Toxin; cell reporter, cycloheximide protein synthesis inhibition counterscreen; 300,000 tested, 12% active; max response, %; AID 2314, 2010; in the data active = max response mostly above about 13%, no sharp cut-off; inactive = mostly below about 14%; also: read at 38.3 µM for the half of the compounds with a filed dose
FBPA Giardia inh = qHTS Assay for Inhibitors of Fructose-1,6-bisphosphate Aldolase from Giardia Lamblia; 290,000 tested, 0.71% active; AID 2451, 2010; Potency, µM (titrated, usually from 59.6 µM), usual class: inhibitors; purified Giardia FBPA; also: nearly all actives have a fitted effect of over 55% in size
Target sequence (A8B2U2 whole entry, looked up): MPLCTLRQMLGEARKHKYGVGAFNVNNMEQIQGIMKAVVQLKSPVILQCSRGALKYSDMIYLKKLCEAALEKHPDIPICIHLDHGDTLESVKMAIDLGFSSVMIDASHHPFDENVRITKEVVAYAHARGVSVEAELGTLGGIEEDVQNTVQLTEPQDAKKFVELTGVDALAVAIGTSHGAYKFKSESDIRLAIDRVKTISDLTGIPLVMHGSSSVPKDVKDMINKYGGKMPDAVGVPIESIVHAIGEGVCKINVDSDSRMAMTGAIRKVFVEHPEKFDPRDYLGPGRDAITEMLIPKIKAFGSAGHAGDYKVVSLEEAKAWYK
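Giardia FBPA (40 nM reagent) was preincubated 10 min at RT with compound (up to 57.5 uM final), then substrate plus GAPDH/TPI/NAD/arsenate coupling system with diaphorase/resazurin was added; resorufin fluorescence (525/598 nm) was read after 20 min.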
Shiga toxin inh = A qHTS for Small Molecule Inhibitors of Shiga Toxin; AID 2315, 2010; Vero cells, Shiga toxin protein synthesis inhibition reporter; 290,000 tested, 9.2% active; inhibition, % at 38.7 µM; in the data active = inhibition mostly above about 28%, no sharp cut-off; inactive = mostly below about 43%
TbPYK inhibitor = qHTS of Trypanosoma Brucei Inhibitors; pyruvate kinase (Trypanosoma brucei), Q57TT1; TbPYK enzyme, Kinase-Glo Plus ATP luminescence, 45 min; Potency, µM (highest dose often 76.8 µM), actives largely listed as inhibitors; 410,000 tested, 0.12% active; AID 624173, 2012; also: nearly all actives have a fitted effect of over 50% in size
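Luminescent Kinase-Glo Plus end-point after 45 min room-temperature reaction of T. brucei pyruvate kinase started with 130 uM ADP (final). Buffer TEA 50 mM pH 7.2 with KCl, MgCl2, BSA, Tween-20; titration-based qHTS with fitted concentration-effect curves.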
LmPK inhibitor = qHTS Assay for Inhibitors of Leishmania Mexicana Pyruvate Kinase (LmPK) | 290,000 tested, 0.37% active | purified LmPK, Kinase-Glo ATP luminescence, 1 h | Potency, µM (doses to about 57.5 µM), usual class: inhibitors | Q27686
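Pyruvate kinase activity monitored as ATP production (luciferase luminescence). Conditions: 0.1 nM enzyme, 0.5 mM PEP, 0.1 mM ADP, 1 h, RT; normalized against uninhibited and no-enzyme wells.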
Sm TGR block = qHTS Assay for the Inhibitors of Schistosoma Mansoni Peroxiredoxins. AID 485364, 2010. purified TGR, DTNB reduction, TNB absorbance 405 nm. Potency, µM (doses to about 114 µM), most hits filed as inhibitors. 360,000 tested, 3% active. Schistosoma mansoni thioredoxin glutathione reductase (TGR), Q962Y6; also: nearly all actives have a fitted effect of over 60% in size
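Kinetic colorimetric format: TGR-catalysed, NADPH-driven DTNB reduction monitored via TNB absorbance. Enzyme dispensed at 20 nM; compound exposure 15 min at room temperature before reaction start.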
Numbers stand for hits. Unless noted, calls follow the shape of the dose curve; as a rule, active = well fitted curve in the direction sought with a large enough effect; inconclusive = small, poorly fitted or top-dose-only effect, or another doubt; inactive = no such curve, though single readings can be large; an effect the other way counts as inactive or inconclusive.

How did O=C(Nc1ccc(F)c([N+](=O)[O-])c1)c1ccc2c(c1)OCCO2 do in these assays?
CHX counter: 33; FBPA Giardia inh: inactive; Shiga toxin inh: 55; TbPYK inhibitor: inactive; LmPK inhibitor: inactive; Sm TGR block: inactive

How did CC(=O)OC1(C)C=Cc2ccccc2C1=NS(=O)(=O)c1ccccc1 (centres undefined) do in these assays?
TbPYK inhibitor: inactive

Results for COc1cccc(/C=N/n2nnnc2N)c1O ?
CHX counter: 21; FBPA Giardia inh: inactive; Shiga toxin inh: 59; TbPYK inhibitor: inactive; LmPK inhibitor: inactive; Sm TGR block: inactive

What do the screens show for `Cc1ccc(-c2nc(N/N=C/c3cccnc3)c3ccccc3n2)cc1`?
CHX counter: 20.0; FBPA Giardia inh: inactive; Shiga toxin inh: inactive; TbPYK inhibitor: inactive; LmPK inhibitor: inactive; Sm TGR block: inactive

What do the screens show for `COc1ccc(O)c(-c2cc(-c3ccccc3[N+](=O)[O-])[nH]n2)c1`?
CHX counter: 24.8; FBPA Giardia inh: inactive; Shiga toxin inh: inactive; TbPYK inhibitor: inactive; LmPK inhibitor: inactive; Sm TGR block: inactive

How did CCCOC(=O)c1ccccc1O do in these assays?
TbPYK inhibitor: inactive

What do the screens show for `Cc1ccsc1/C=N/N1CCOCC1`?
CHX counter: inactive; FBPA Giardia inh: inactive; Shiga toxin inh: inactive; TbPYK inhibitor: inactive; LmPK inhibitor: inactive; Sm TGR block: inactive

Results for O=C(O)c1ccccc1-c1ccccc1C(=O)Nc1ccc(-c2nc3cc(Cl)ccc3o2)cc1 ?
CHX counter: 26.4; FBPA Giardia inh: inactive; Shiga toxin inh: 62.4; TbPYK inhibitor: inactive; LmPK inhibitor: inactive; Sm TGR block: inactive

Results for O=C1c2ccccc2C(=O)C1c1ccc(Cl)cc1 ?
CHX counter: 27; Shiga toxin inh: inactive; TbPYK inhibitor: inactive; LmPK inhibitor: inactive; Sm TGR block: inactive

Results for O=C(CO/N=C1\CCCc2nonc21)Nc1ccc(Br)cc1 ?
CHX counter: inactive; FBPA Giardia inh: inactive; Shiga toxin inh: inactive; TbPYK inhibitor: inactive; LmPK inhibitor: inactive; Sm TGR block: inactive

How did CCCOc1ccc(C(=O)CCNc2cccc(Cl)c2)cc1 do in these assays?
CHX counter: 25; FBPA Giardia inh: inactive; Shiga toxin inh: 130; TbPYK inhibitor: inactive; LmPK inhibitor: inactive; Sm TGR block: inconclusive

What do the screens show for `Cc1cc2c(s1)c1cnn(Cc3cccc(F)c3)c(=O)c1n2C`?
CHX counter: inactive; Shiga toxin inh: inactive

How did COc1ccc(/C=N/NC(=O)c2ccc(NC(=O)c3cccc([N+](=O)[O-])c3)cc2)c(C(=O)O)c1OC do in these assays?
CHX counter: inactive; FBPA Giardia inh: inactive; Shiga toxin inh: inactive; TbPYK inhibitor: inactive; LmPK inhibitor: inactive; Sm TGR block: inactive

Results for CN(C)CCCN(C(=O)CCS(=O)(=O)c1ccccc1)c1nc2cc3c(cc2s1)OCO3 ?
CHX counter: 9.9; Shiga toxin inh: inactive; TbPYK inhibitor: inactive; LmPK inhibitor: inactive; Sm TGR block: 4µM

What do the screens show for `O=C1CN(C(=O)CNC(=O)c2ccc(Cl)cc2Cl)CCN1`?
CHX counter: inactive; FBPA Giardia inh: inactive; Shiga toxin inh: inactive; TbPYK inhibitor: inactive; LmPK inhibitor: inactive; Sm TGR block: inactive

What do the screens show for `Cc1ccc(O)c(C(=O)CC(=O)c2ccc(Cl)cc2)c1`?
CHX counter: 38; FBPA Giardia inh: inactive; Shiga toxin inh: 96; TbPYK inhibitor: inactive; LmPK inhibitor: inactive; Sm TGR block: inactive

Results for CC(=O)Nc1ccc(Nc2cc(C)nc3c(-c4ccccc4)cnn23)cc1 ?
CHX counter: 34; FBPA Giardia inh: inactive; Shiga toxin inh: 71; TbPYK inhibitor: inactive; LmPK inhibitor: inactive; Sm TGR block: inactive

What do the screens show for `COc1cc(C(=O)Nc2ccc(N(C)C)cc2)c([N+](=O)[O-])cc1OC`?
CHX counter: 40.7; FBPA Giardia inh: inactive; Shiga toxin inh: 107.0; TbPYK inhibitor: inactive; LmPK inhibitor: inactive; Sm TGR block: inactive

How did COCCNC(=O)c1cc(-c2ccc(OC)c(OC)c2)on1 do in these assays?
CHX counter: 20.1; FBPA Giardia inh: inactive; Shiga toxin inh: inactive; TbPYK inhibitor: inactive; LmPK inhibitor: inactive; Sm TGR block: inactive

How did CCC1CC2CC3c4[nH]c5ccc(OC)cc5c4CCN(C2)C13 (centres undefined) do in these assays?
TbPYK inhibitor: inactive

How did O=C(O)c1ccc(C=C(c2nc3ccccc3s2)c2nc3ccccc3s2)cc1 do in these assays?
CHX counter: inactive; FBPA Giardia inh: inconclusive; Shiga toxin inh: inactive; TbPYK inhibitor: inactive; LmPK inhibitor: inactive; Sm TGR block: inactive

Results for O=C1C(=O)N(CCN2CCOCC2)C(c2ccccn2)/C1=C(/O)c1ccc(F)cc1 (centres undefined) ?
CHX counter: inactive; FBPA Giardia inh: inconclusive; Shiga toxin inh: inactive; TbPYK inhibitor: inconclusive; LmPK inhibitor: inactive; Sm TGR block: 28.2µM

What do the screens show for `O=C(Nc1ccc2nn(-c3ccc(F)cc3)nc2c1)c1cccnc1`?
CHX counter: inactive; FBPA Giardia inh: inactive; Shiga toxin inh: inactive; TbPYK inhibitor: inactive; LmPK inhibitor: inactive; Sm TGR block: inactive

How did COC(=O)[C@@H]1OC(c2ccccc2)O[C@H]1C(=O)OC do in these assays?
CHX counter: inactive; FBPA Giardia inh: inactive; Shiga toxin inh: inactive

What do the screens show for `COc1ccccc1CNC(=O)c1ccccc1NC(=O)C1=C(C)OCCS1`?
CHX counter: inactive; Shiga toxin inh: inactive; TbPYK inhibitor: inactive; LmPK inhibitor: inactive; Sm TGR block: inactive

How did CNC(=O)c1ccc(-c2ccc(OC)cc2)s1 do in these assays?
CHX counter: 26; FBPA Giardia inh: inactive; Shiga toxin inh: 78; TbPYK inhibitor: inactive; LmPK inhibitor: inactive; Sm TGR block: inactive

Results for O=C(CN1CCCCC1)Nc1nnc(-c2ccccc2)s1 ?
CHX counter: 20; FBPA Giardia inh: inactive; Shiga toxin inh: 72; TbPYK inhibitor: inactive; LmPK inhibitor: inactive; Sm TGR block: inactive

How did Cc1ccc(C(=O)c2oc3ccccc3c2NC(=O)c2cc(-c3cc(C)ccc3O)n[nH]2)cc1 do in these assays?
CHX counter: inactive; FBPA Giardia inh: inactive; Shiga toxin inh: inactive; TbPYK inhibitor: inactive; LmPK inhibitor: inactive; Sm TGR block: inactive

Results for CC(C)CC(=O)NC(=S)Nc1ccc(Cl)cn1 ?
CHX counter: 34; FBPA Giardia inh: inactive; Shiga toxin inh: 119; TbPYK inhibitor: inactive; LmPK inhibitor: inactive; Sm TGR block: inactive

How did CCOc1ccc(/C=C/C(=O)c2cc(Br)ccc(=O)c2O)cc1 do in these assays?
CHX counter: inactive; FBPA Giardia inh: inconclusive; Shiga toxin inh: inactive; TbPYK inhibitor: inactive; LmPK inhibitor: inactive; Sm TGR block: 28µM

How did Cc1cccc(NC(=O)Nc2ccc(S(N)(=O)=O)cc2)c1 do in these assays?
CHX counter: inactive; FBPA Giardia inh: inactive; Shiga toxin inh: inactive; TbPYK inhibitor: inactive; LmPK inhibitor: inactive; Sm TGR block: inactive

Screening results (PubChem BioAssay)
